Laboratory results reported in ChEMBL document CHEMBL3988442, “University of Dundee, Small-Polar-MMV Screening Library” (2021).

biological target: Shiga toxin 2 (Escherichia coli O157:H7) (UniProt P09385+P09386); experiment: E. coli 0.157:H7 Shiga Toxin SOP - stx2 screening assay; format: functional; parameters: scale not given: direction of the effect not stated beside the values; conditions: 30 µM

Row | SMILES | Percent Effect
1 | COCCN1CCN(CCCS(C)(=O)=O)CC1C (stereo not given) | -23.7%
2 | NC(=O)C1CN(C(=O)Nc2ccccc2-c2cccs2)CCO1 (stereo not given) | -14.7%
3 | CN(Cc1ccco1)[C@@H]1CN(Cc2ccco2)[C@@H]2CCCO[C@H]12 | 0.222%
4 | Cc1nnc(N2CCC(CS(N)(=O)=O)CC2)c(C#N)c1C | 21.6%
5 | Cn1cc(CN2CC3(CCN(C(=O)c4cscn4)C3)C2)cn1 | -18.3%
6 | COCCN1C[C@H]2[C@@H](C1)N(C(=O)c1cccs1)CC[C@H]2OC | 3.28%
7 | O=C(NCC1CC1)C1=NOC2(CCN(Cc3ccc4c(c3)OCO4)C2)C1 (stereo not given) | -49.8%
8 | OC(CN1CCOCC1)CN1CCc2c(ncn2C2CC2)C1 (stereo not given) | -43.3%
9 | CSCCCN1CCCC1c1noc(C)n1 (stereo not given) | 11.3%
10 | O=C1COC2(CCN(Cc3cccs3)CC2)CN1c1ccccc1 | -22%
11 | CN(Cc1ccc(Cl)s1)C(=O)c1cccc(OCC(N)=O)c1 | 0.368%
12 | CCc1cccc(OCC(=O)N2CCCC(n3cncn3)C2)c1 (stereo not given) | 26%
13 | OCC1CCCN1c1cc(N2CCc3ccccc3C2)ncn1 (stereo not given) | -49.8%
14 | COc1c(CNC2CCSc3ccc(F)cc32)c(C)nn1C (stereo not given) | -10.4%
15 | CC(C)c1nnc2n1CCN(C(=O)c1ccc(-n3cnnc3)cc1)C2 | -19.9%
16 | COc1ccc(C)cc1CNCc1ccc(-n2nc(C)cc2C)nc1 | 26.6%
17 | CNc1cncc(C2CCCN2Cc2c[nH]cn2)n1 (stereo not given) | 7.95%
18 | Cc1cc(CN2CCN(c3ccc4nncn4n3)C(C)C2)no1 (stereo not given) | -29.9%
19 | CNS(=O)(=O)c1cccc(CNC(=O)c2c(C)nn(C)c2C)c1 | 8.19%
20 | CN1CCOC(CNCc2cccc(OCc3ccccn3)c2)C1 (stereo not given) | -16.3%

Row | SMILES | Percent Effect
21 | CC(C)Nc1nc(N2CCCC2)nc2c1CN(C(C)C)CC2 | -118%
22 | CC(C)c1nn(CC(=O)N2CCCCC2)c(=O)c2c1cnn2C(C)(C)C | 2.7%
23 | Cc1nc(CNC(=O)NCCc2ccc(N(C)C)cc2)cs1 | 16.6%
24 | COc1ncccc1NC(=O)NCC(O)c1ccc(F)cc1F (stereo not given) | -0.623%
25 | O=C(CN1CCCCC1C1OCCO1)Nc1ccc(F)c(F)c1 (stereo not given) | 3.89%
26 | CCN(c1ccc(C(=O)NCCCN2CCOCC2)cc1)S(=O)(=O)CC | -48.2%
27 | COCC1CN(Cc2ccncc2)Cc2nnn(CC3CC3)c21 (stereo not given) | -28.3%
28 | O=C(c1cnccn1)N1C[C@@H]2CC[C@H](C1)N(C(=O)Cc1ccsc1)C2 | -38.6%
29 | CCS(=O)(=O)N1CCC2(CCCN(Cc3cc(OC)ccc3F)C2)C1 (stereo not given) | -3.7%
30 | CC(C)c1nccn1C1CCCN(C(=O)c2ccnc(N(C)C)c2)C1 (stereo not given) | -29.7%
31 | CN(C)CCO[C@@H]1CC[C@H]2[C@H]1OCCN2C(=O)COc1ccccc1 | -12.1%
32 | Cc1ccccc1C(=O)NCc1ccc(N2CCNC(=O)C2)cc1 | -90.8%
33 | CN(Cc1ccccc1)C1COC2(CCN(Cc3nccs3)CC2)C1 (stereo not given) | -24.7%
34 | Cc1ccc(N2CC[C@H]3C[C@@H](C(=O)N4CCOCC4)O[C@H]3C2)nn1 | 12.8%
35 | CCN(Cc1ccc2c(c1)OCCO2)C(=O)NCc1nc(C)cs1 | 28.5%
36 | O=C(NCC1CC1)C1CN(C(=O)c2cccc(Cl)c2)CC12CCOCC2 (stereo not given) | -14.2%
37 | Cc1ccc(-c2nc(CCNC(=O)CCN3CCOC3=O)co2)cc1 | -45.5%
38 | CCOc1ncccc1CNC(=O)Nc1ccc(N(C)C)nc1 | -48.5%
39 | O=c1cc2c(nn1CN1CCOCC1)CCC2 | -10.5%
40 | CCC(=O)N1CCCC1c1nccnc1Nc1nc(C)cc(C)n1 (stereo not given) | -28.8%
